Experimental findings from PubChem BioAssay (EPA / NIEHS) are described below.

Inconclusive results are not listed. Activity calls are given as the source filed them. The calls were made as follows: active = hit-call score of the fitted dose curve at least 0.9, where 1 is the maximum; inconclusive = response in the unintended direction; inactive = score below 0.9.

For assay [1], the target named is human AMP-activated Protein Kinase, alpha 1 (AMPKa1), PRKAA1 (gene 5562) (UniProt Q13131). As to the kind of experiment: NVS_ENZ_hAMPKa1: NovaScreen (NVS) Enzymatic Assay for human AMP-activated Protein Kinase, alpha 1 (AMPKa1) (AID 2283130). In a few lines:
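Recombinant human AMPKα1 activity was measured cell-free by fluorescent substrate conversion with electrophoretic mobility-shift separation, 1 h after dosing. Duplicate single-point screening was at 25 uM; actives (≥30% inhibition) were retested in concentration-response up to 50 uM.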

For assay [2], the target named is human Aurora Kinase A - serine/threonine-protein Kinase 6 (AurA), AURKA (gene 6790) (UniProt O14965). The experiment in a line: NVS_ENZ_hAurA: NovaScreen (NVS) Enzymatic Assay for human Aurora Kinase A - serine/threonine-protein Kinase 6 (AurA) (AID 2283142). The procedure, abridged: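 Cell-free enzymatic assay with human Aurora A, 1 hour after dosing. Fluorescent substrate turnover detected after electrophoretic mobility shift separation of substrate and product. Screened at 25 uM, actives retested in concentration-response up to 50 uM.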

Assay [3] concerns the target human Fibroblast Growth Factor Receptor 1 (FGFR1), FGFR1 (gene 2260) (UniProt P11362). As to the kind of experiment: NVS_ENZ_hFGFR1: NovaScreen (NVS) Enzymatic Assay for human Fibroblast Growth Factor Receptor 1 (FGFR1) (AID 2283159).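 As to AC50: hits lower the signal so potencies describe inhibitors of the kinase.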 In a few lines:
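Cell-free recombinant kinase with fluorescent substrate, product separated by electrophoretic mobility shift; read 1 hour after dosing, loss of signal relative to DMSO. Initial screen in duplicate at 25 uM, actives followed in concentration series.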

Assay [4] concerns the target human Tyrosine Protein Kinase Receptor Tie-2 (Tie2), TEK (gene 7010) (UniProt Q02763). The experiment in a line: NVS_ENZ_hTie2: NovaScreen (NVS) Enzymatic Assay for human Tyrosine Protein Kinase Receptor Tie-2 (Tie2) (AID 2283225). In a few lines:
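Recombinant human Tie2 kinase activity was read cell-free by fluorescence with electrophoretic mobility shift, 1 hour after dosing. The screen used 25 uM in duplicate, then concentration-response up to 50 uM. Signal loss was scored against DMSO.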

Assay [5] concerns the target bovine Gamma-Aminobutyric Acid Type A Receptor BDZ, alpha 1 site (GABARa1), GABRA1 (gene 780973) (UniProt P08219). The experiment in a line: NVS_LGIC_bGABARa1: NovaScreen (NVS) Ligand-Gated Ion Channel Assay for bovine Gamma-Aminobutyric Acid Type A Receptor BDZ, alpha 1 site (GABARa1) (AID 2283321). The procedure, abridged:
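Radioligand competition binding on bovine cortical membranes, 0.75 h, filter-based scintillation counting. Primary single concentration 25 uM in duplicate; actives rerun in concentration-response to 50 uM max. Loss of signal fitted versus DMSO.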

The target in assay [6] is human Acetylcholinesterase (AChE), ACHE (gene 43) (UniProt P22303). As to the kind of experiment: NVS_ENZ_hAChE: NovaScreen (NVS) Enzymatic Assay for human Acetylcholinesterase (AChE) (AID 2283129). In a few lines: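 Cell-free colorimetric enzyme-activity assay; compounds read 0.33 hour after dosing, loss of signal vs DMSO baseline. Primary screen in duplicate at 25 uM single concentration, with active compounds retested in concentration series.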
Chain of human Acetylcholinesterase (AChE), ACHE (gene 43) (P22303 whole entry, looked up): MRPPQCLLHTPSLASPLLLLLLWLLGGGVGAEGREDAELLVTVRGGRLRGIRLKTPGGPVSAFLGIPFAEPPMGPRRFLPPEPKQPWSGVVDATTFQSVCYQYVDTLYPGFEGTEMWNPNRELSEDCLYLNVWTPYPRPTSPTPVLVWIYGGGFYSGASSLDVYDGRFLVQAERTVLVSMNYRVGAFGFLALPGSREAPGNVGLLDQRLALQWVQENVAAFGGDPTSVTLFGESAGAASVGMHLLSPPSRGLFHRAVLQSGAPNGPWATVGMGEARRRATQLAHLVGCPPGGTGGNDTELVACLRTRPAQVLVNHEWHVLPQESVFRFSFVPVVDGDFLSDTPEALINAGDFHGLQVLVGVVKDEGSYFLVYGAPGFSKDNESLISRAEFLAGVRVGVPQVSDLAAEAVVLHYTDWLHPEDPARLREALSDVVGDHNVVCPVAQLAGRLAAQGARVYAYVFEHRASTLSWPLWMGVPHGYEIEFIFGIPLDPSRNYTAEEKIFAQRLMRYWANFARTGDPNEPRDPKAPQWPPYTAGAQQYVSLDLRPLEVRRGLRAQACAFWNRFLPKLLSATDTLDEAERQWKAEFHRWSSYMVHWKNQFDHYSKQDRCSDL

For assay [7], the target named is human Epidermal Growth Factor Receptor (EGFR), EGFR (gene 1956) (UniProt P00533). As to the kind of experiment: NVS_ENZ_hEGFR: NovaScreen (NVS) Enzymatic Assay for human Epidermal Growth Factor Receptor (EGFR) (AID 2283151). In a few lines:
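Cell-free kinase assay, fluorescence plus electrophoretic mobility shift separating substrate and product, read 1 hour after dosing; loss of signal vs DMSO. Duplicate screen at 25 uM, then concentration-response to 50 uM.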

For assay [8], the target named is human Raf-1 Proto-Oncogene, serine/threonine Kinase (RAF1), RAF1 (gene 5894) (UniProt P04049). The experiment in a line: NVS_ENZ_hRAF1: NovaScreen (NVS) Enzymatic Assay for human Raf-1 Proto-Oncogene, serine/threonine Kinase (RAF1) (AID 2283216). The procedure, abridged:
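Cell-free recombinant kinase with specific fluorescent substrate, product separated by electrophoretic mobility shift; read 1 h after dosing. Primary screen at 25 uM in duplicate; hits then run in concentration-response up to 50 uM, fitted as loss of signal versus DMSO.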

For assay [9], the target named is Caspase-1 (Homo sapiens) (UniProt P29466). As to the kind of experiment: NVS_ENZ_hCASP1: NovaScreen (NVS) Enzymatic Assay for human Caspase 1 (CASP1) (AID 2283132). In a few lines: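 Cell-free enzymatic assay with E. coli-expressed recombinant protein; fluorescence intensity read 1 hour after dosing. Single-concentration duplicate screen at 25 uM, then concentration-response up to 50 uM; activity fitted relative to DMSO, loss of signal meaning inhibition.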

Assay [10] deals with human Caspase 2 (CASP2), CASP2 (gene 835) (UniProt P42575). The experiment in a line: NVS_ENZ_hCASP2: NovaScreen (NVS) Enzymatic Assay for human Caspase 2 (CASP2) (AID 2283135). The procedure, abridged:
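E. coli-expressed enzyme in a cell-free protease assay, fluorescence read 1 h after dosing. Compounds at 25 uM in duplicate, with concentration-response up to 50 uM for hits; loss of signal against DMSO baseline.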

For assay [11], the target named is human Protein Tyrosine Phosphatase Receptor Type C (PTPRC), PTPRC (gene 5788) (UniProt P08575). As to the kind of experiment: NVS_ENZ_hPTPRC: NovaScreen (NVS) Enzymatic Assay for human Protein Tyrosine Phosphatase Receptor Type C (PTPRC) (AID 2283212). In a few lines: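 Yeast-extracted human PTPRC used in a cell-free colorimetric enzyme activity read-out, 1 h after dosing. Primary screen in duplicate at 25 uM; actives rerun in concentration-response up to 50 uM, DMSO as baseline.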

The target in assay [12] is rat Adenylate Cyclase, Forskolin Stimulated, Adcy5 (gene 64532) (UniProt Q04400). As to the kind of experiment: NVS_ENZ_rACFSKBinding: NovaScreen (NVS) Enzymatic Assay for rat Adenylate Cyclase, Forskolin Stimulated (AID 2283232). The procedure, abridged:
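Rat forebrain membrane preparation, cell-free, read 1 h after dosing by filter-based scintillation counting. Primary screen in duplicate at 25 uM; actives (e.g. ≥30% inhibition) rerun in concentration-response up to 50 uM; fit versus DMSO.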

Assay [13] concerns the target rat Acetylcholinesterase (AChE), Ache (gene 83817) (UniProt P37136). The experiment in a line: NVS_ENZ_rAChE: NovaScreen (NVS) Enzymatic Assay for rat Acetylcholinesterase (AChE) (AID 2283233). In a few lines:
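Rat brain membrane acetylcholinesterase activity measured colorimetrically 0.33 h after compound addition, loss of signal relative to DMSO. Primary screen in duplicate at 25 uM; actives re-run as concentration-response with 50 uM top concentration.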

Assay [14] has as its system rat Monoamine Oxidase, MAO-A, Peripheral (MAOAP), gene 29253. The experiment in a line: NVS_ENZ_rMAOAP: NovaScreen (NVS) Enzymatic Assay for rat Monoamine Oxidase, MAO-A, Peripheral (MAOAP) (AID 2283237). In a few lines: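 Rat liver mitochondrial membranes served as the MAO-A source, with enzyme activity measured by radiometric scintillation counting 1.17 hours after dosing. Loss of signal was fitted against DMSO; primary screen used 25 uM in duplicate, follow-up used concentration series.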

Assay [15] addresses rat Monoamine Oxidase, MAO-B, Central (MAOBC), Maob (gene 25750) (UniProt P19643). The experiment in a line: NVS_ENZ_rMAOBC: NovaScreen (NVS) Enzymatic Assay for rat Monoamine Oxidase, MAO-B, Central (MAOBC) (AID 2283238). In a few lines: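 Compounds were first tested in duplicate at 25 uM against MAO-B from rat brain tissue; those passing the inhibition threshold were retested in concentration series up to 50 uM. Radiodetection by scintillation counting at 1.17 h, analysed against DMSO baseline.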

For assay [16], the system named is rat Monoamine Oxidase, MAO-A, Central (MAOAC), gene 29253. As to the kind of experiment: NVS_ENZ_rMAOAC: NovaScreen (NVS) Enzymatic Assay for rat Monoamine Oxidase, MAO-A, Central (MAOAC) (AID 2283243).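 Also: potency refers to inhibition seen as signal drop below DMSO baseline.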 In a few lines:
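Inhibition of rat brain-derived MAO-A was read by scintillation counting after 1.5 h exposure. Compounds screened first at 25 uM in duplicate, then in dose series if active.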

The target of assay [17] is rat Monoamine Oxidase, MAO-B, Peripheral (MAOBP), Maob (gene 25750) (UniProt P19643). As to the kind of experiment: NVS_ENZ_rMAOBP: NovaScreen (NVS) Enzymatic Assay for rat Monoamine Oxidase, MAO-B, Peripheral (MAOBP) (AID 2283242).
Chain of rat Monoamine Oxidase, MAO-B, Peripheral (MAOBP), Maob (gene 25750) (P19643 whole entry, looked up): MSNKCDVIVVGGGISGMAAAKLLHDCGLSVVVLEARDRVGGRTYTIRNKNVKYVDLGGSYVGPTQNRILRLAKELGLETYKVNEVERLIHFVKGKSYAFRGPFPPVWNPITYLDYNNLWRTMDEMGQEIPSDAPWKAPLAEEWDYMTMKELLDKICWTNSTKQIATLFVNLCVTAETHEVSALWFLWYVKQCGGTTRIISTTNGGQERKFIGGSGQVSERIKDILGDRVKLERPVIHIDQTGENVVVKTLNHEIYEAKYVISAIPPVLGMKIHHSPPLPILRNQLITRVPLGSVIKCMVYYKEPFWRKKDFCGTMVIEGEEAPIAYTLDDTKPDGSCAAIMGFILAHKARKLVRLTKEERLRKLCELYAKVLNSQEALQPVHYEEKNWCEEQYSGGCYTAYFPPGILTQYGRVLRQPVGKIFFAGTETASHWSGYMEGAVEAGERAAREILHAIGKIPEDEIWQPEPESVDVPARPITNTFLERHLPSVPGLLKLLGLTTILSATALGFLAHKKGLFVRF
For assay [18], the target named is Norway rat Vesicular Monoamine Transporter (VMAT2), neurotransmitter transporter, Slc18a2 (gene 25549) (UniProt Q01827). The experiment in a line: NVS_TR_rVMAT2: NovaScreen (NVS) Transporter Assay for Norway rat Vesicular Monoamine Transporter (VMAT2), neurotransmitter transporter (AID 2283376).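 Also: actives lower the bound radioligand signal below the DMSO level.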 In a few lines: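 Tissue: rat forebrain extract. Format: competitive radioligand binding, cell-free. Timepoint: 1 h. Readout: filter radiodetection/scintillation. Screen: 25 uM in duplicate, then concentration series for actives. Baseline: DMSO.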

In assay [19] the target is human MET Proto-Oncogene, Receptor Tyrosine Kinase (MET), MET (gene 4233) (UniProt P08581). The experiment in a line: NVS_ENZ_hMet: NovaScreen (NVS) Enzymatic Assay for human MET Proto-Oncogene, Receptor Tyrosine Kinase (MET) (AID 2283180). The procedure, abridged: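 Cell-free MET kinase assay using recombinant protein and fluorescent substrate, with mobility-shift separation; read 1 h after dosing. Primary duplicate at 25 uM; actives in singleton concentration-response to 50 uM maximum. Signal loss versus DMSO.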

Assay [20] deals with human Neonicotinoid receptor (NNR), CHRNA2 (gene 1135) (UniProt Q15822). As to the kind of experiment: NVS_LGIC_hNNR_NBungSens: NovaScreen (NVS) Ligand-Gated Ion Channel Assay for human Neonicotinoid receptor (NNR) (AID 2283313). The procedure, abridged: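 Radioligand displacement on human neuroblastoma membranes, 2 h, filter-based scintillation counting. Primary screen in duplicate at 25 uM; chemicals passing threshold (e.g. 30% inhibition) run singleton concentration-response to 50 uM; loss of binding fitted versus DMSO.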
Chain of human Neonicotinoid receptor (NNR), CHRNA2 (gene 1135) (Q15822 whole entry, looked up): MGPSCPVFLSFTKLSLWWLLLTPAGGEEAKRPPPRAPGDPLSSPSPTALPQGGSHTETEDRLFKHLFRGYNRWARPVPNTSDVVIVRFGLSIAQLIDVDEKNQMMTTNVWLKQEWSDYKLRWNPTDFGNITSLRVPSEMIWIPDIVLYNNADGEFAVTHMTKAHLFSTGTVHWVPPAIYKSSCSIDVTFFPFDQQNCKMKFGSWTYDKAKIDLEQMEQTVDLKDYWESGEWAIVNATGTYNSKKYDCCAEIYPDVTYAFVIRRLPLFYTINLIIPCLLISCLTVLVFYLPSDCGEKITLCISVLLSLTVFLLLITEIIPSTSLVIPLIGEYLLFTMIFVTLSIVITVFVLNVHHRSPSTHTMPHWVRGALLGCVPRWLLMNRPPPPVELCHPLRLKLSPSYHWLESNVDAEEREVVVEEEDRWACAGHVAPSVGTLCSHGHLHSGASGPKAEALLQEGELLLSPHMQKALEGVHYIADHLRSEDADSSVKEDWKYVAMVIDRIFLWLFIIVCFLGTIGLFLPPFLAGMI

Chain of human Epidermal Growth Factor Receptor (EGFR), EGFR (gene 1956) (P00533 whole entry, looked up): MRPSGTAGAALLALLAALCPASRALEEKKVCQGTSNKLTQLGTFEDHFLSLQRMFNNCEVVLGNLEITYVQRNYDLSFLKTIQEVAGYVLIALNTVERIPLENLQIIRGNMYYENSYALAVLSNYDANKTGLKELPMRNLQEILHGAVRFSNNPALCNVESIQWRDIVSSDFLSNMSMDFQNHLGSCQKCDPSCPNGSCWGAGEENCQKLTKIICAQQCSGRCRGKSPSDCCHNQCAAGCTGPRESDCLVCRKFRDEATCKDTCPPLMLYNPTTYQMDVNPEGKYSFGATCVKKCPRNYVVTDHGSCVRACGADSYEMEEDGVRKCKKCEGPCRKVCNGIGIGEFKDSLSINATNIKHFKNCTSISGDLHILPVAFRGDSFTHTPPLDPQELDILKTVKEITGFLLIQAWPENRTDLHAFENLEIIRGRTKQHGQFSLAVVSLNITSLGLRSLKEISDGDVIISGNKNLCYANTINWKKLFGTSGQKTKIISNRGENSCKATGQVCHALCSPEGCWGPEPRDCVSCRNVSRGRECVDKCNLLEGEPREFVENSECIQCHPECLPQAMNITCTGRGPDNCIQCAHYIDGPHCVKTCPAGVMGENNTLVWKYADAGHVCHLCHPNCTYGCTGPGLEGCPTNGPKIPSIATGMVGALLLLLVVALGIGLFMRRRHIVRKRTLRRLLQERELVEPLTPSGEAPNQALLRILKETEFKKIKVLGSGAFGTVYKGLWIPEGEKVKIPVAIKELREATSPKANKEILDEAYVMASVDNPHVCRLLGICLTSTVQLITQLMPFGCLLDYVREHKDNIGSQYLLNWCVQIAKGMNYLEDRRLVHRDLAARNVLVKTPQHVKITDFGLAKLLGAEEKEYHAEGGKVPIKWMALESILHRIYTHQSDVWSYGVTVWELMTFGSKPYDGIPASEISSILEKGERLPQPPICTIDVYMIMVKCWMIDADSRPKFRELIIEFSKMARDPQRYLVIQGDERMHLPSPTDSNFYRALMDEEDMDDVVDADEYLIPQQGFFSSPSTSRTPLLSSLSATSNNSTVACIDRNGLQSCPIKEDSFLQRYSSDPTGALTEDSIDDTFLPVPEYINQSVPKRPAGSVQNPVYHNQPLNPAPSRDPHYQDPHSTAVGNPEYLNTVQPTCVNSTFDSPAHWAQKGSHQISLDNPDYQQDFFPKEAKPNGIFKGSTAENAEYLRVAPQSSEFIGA
Chain of rat Monoamine Oxidase, MAO-B, Central (MAOBC), Maob (gene 25750) (P19643 whole entry, looked up): as the sequence (P19643 whole entry, looked up) above
Chain of rat Acetylcholinesterase (AChE), Ache (gene 83817) (P37136 whole entry, looked up): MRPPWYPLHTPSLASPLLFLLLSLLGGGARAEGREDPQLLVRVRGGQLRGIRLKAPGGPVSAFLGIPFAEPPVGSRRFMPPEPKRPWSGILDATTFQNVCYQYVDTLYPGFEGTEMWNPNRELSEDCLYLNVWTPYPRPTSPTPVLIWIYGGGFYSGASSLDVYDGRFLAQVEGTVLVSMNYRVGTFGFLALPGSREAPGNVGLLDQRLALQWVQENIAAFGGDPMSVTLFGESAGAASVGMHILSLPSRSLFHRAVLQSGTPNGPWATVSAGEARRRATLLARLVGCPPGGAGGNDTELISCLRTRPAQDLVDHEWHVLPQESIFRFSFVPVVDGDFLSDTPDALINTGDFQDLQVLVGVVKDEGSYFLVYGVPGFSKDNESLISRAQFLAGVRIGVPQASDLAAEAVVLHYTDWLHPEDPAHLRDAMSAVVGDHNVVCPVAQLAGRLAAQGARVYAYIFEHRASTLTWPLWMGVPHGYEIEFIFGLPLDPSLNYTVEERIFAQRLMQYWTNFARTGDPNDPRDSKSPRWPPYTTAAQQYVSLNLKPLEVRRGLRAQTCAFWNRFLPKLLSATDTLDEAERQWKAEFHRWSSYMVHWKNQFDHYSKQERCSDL
Chain of human Fibroblast Growth Factor Receptor 1 (FGFR1), FGFR1 (gene 2260) (P11362 whole entry, looked up): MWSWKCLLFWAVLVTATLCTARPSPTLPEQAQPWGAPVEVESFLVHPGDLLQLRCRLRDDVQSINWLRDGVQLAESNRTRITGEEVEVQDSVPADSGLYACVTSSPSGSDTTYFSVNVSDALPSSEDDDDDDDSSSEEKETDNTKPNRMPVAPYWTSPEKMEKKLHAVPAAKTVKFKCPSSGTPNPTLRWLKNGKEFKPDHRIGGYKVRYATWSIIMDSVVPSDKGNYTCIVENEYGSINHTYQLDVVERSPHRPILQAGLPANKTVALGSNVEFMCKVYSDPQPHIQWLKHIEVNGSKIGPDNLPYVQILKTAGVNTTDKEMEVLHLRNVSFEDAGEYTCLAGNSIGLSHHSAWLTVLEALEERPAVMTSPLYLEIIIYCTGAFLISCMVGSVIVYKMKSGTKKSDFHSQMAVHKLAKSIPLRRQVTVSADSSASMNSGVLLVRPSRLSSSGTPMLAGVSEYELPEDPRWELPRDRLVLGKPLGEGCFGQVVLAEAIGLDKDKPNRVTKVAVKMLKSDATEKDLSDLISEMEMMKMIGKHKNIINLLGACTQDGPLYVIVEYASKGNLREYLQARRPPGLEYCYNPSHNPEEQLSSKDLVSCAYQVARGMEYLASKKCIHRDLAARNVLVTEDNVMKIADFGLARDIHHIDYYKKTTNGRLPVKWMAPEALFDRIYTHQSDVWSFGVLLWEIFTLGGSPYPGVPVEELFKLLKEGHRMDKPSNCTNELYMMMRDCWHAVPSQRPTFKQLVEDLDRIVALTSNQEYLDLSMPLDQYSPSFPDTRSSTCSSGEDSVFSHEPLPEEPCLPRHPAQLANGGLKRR
Chain of human AMP-activated Protein Kinase, alpha 1 (AMPKa1), PRKAA1 (gene 5562) (Q13131 whole entry, looked up): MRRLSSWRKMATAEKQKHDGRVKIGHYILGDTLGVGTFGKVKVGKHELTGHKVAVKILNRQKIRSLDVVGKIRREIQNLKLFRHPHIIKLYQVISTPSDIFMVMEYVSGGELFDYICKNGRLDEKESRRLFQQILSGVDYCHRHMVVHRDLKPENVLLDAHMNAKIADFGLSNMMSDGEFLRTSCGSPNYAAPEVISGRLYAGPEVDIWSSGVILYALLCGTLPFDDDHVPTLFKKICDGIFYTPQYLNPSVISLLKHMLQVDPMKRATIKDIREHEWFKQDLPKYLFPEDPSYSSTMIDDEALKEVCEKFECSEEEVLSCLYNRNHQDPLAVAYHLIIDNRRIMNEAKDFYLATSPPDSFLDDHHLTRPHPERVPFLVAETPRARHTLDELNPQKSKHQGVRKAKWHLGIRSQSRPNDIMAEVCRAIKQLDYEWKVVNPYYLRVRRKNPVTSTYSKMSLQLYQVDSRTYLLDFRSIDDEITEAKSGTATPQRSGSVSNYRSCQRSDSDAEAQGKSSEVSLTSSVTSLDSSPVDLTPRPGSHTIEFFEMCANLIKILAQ

Regarding `Cc1[nH]nc2c1N=C(c1ccccc1Cl)c1cc([N+](=O)[O-])ccc1N2`, the AC50 is 17 µM (active) in assay [1], 0.00702 µM (active) in assay [2], 41.4 µM (active) in [3] and 2.29 µM (active) in assay [5]. For the same compound, the outcome in assay [4] was inactive.
With `CN(C)C(=O)NC1(c2ccccc2)CCN(CCC[C@]2(c3ccc(Cl)c(Cl)c3)CCCN(C(=O)c3ccccc3)C2)CC1`, the AC50 in assay [6] is 5.13 µM (active). Further, the outcome in assay [2], in assay [7] and in assay [3] was inactive.
Take `O=C(O)CCCCC(=O)O`: the result in assay [1] and in [8] was inactive.
In the case of `COc1cc(-c2nc(NC(=O)c3cc4cc(C)cc(C)c4n3CC(=O)O)sc2CCC2CCCCC2)c(OC)cc1Cl`, the AC50 in assay [1] is 8.19 µM (active); in assay [9], 29.1 µM (active); in assay [10] it was 7.75 µM (active); in assay [11], 11.4 µM (active).
Consider `NCc1cccc(C2CCN(C(=O)c3ccc(C#Cc4ccccc4F)o3)CC2)c1`, for which the AC50 in assay [6] was 25 µM (active); in assay [13] it was 11.3 µM (active); in assay [14], 3.57 µM (active); in assay [15], 11.2 µM (active); in assay [16], 1.72 µM (active). The call in assay [12] was inactive.
Take `O=C1c2ccccc2C(=O)N1CCc1noc(-c2ccc(CN3CCCCCC3)s2)n1`: the AC50 is 13.8 µM (active) in assay [6], 11.4 µM (active) in assay [17] and 2.87 µM (active) in assay [18].
As to `CC(C)(C)c1ccccc1`, in assay [1], the call was inactive.
Regarding `CNS(=O)(=O)c1cc(C(=O)N2CCC(CCN3C4CCC3CC(n3c(C)nc5ccccc53)C4)(c3cccc(F)c3)CC2)c(Cl)cc1F` (centres undefined), the call in assay [6], in [19], in [13], in assay [14], in assay [17] and in [20] was inactive.
On to `CCCCCCC(CCCCCCCCCCC(=O)OCC(COC(C)=O)OC(C)=O)OC(C)=O` (centres undefined), for which the compound was called inactive in [6] and in assay [7].
`Nc1ccc2c(c1)C(=O)c1ccccc1C2=O`: the call in assay [6], in assay [9], in assay [7] and in assay [15] was inactive. For the same compound, the AC50 in assay [14] was 6.14 µM (active).
For `Clc1cc(Cl)c2c(c1)N=C1CCCCCN1C2`, the AC50 in [6] was 0.351 µM (active); in assay [13], 0.463 µM (active); in assay [16], 8.08 µM (active); in [20] it was 1.98 µM (active). The compound was classed as inactive in assay [3] and in [8].
Take `N=C(N)c1ccc(OCCCCCOc2ccc(C(=N)N)cc2)cc1`: the AC50 in assay [6] is 19.3 µM (active); in [13], 21.9 µM (active); in assay [15] it was 0.0798 µM (active); in assay [16], 0.203 µM (active). For the same compound, the outcome in [3] was inactive.
